# Legend:
# Assay in all cases: DAPPL (digital affinity profiling via proximity ligation, sequencing); 10 mM Tris-HCl pH 7.5, 50 mM NaCl, 1 mM DTT, 4% glycerol, room temperature, 30 min; GST-TFs on glutathione beads, 16-mer random dsDNA library, 0.1% formaldehyde crosslink after washing; high values mean tight binding
# Conditions in all cases: protein: recombinant; tags: N-terminal GST; dsDNA, one strand shown
# ELK1 = molecular target: T1, ELK1 (Homo sapiens, UniProt P19419 1-428)
# T1 sequence: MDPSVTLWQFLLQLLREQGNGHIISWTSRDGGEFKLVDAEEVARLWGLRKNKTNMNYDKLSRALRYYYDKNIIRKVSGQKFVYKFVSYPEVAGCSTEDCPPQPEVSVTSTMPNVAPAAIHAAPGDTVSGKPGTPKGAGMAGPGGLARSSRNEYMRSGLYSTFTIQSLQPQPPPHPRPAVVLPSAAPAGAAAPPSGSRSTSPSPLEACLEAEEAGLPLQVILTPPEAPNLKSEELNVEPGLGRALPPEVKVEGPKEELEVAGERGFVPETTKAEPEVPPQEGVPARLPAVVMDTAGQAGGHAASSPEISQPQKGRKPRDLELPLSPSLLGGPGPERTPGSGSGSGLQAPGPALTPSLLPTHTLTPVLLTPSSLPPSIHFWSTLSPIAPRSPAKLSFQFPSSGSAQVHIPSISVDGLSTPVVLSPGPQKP
# Outline: (§1)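 After expression in yeast as GST fusions, human transcription factors were bound to glutathione beads, DNA-barcoded and mixed with a tag-only sample. The pools were incubated with 200 nmole of a 16-mer random double-stranded DNA library in Tris/NaCl/DTT/glycerol buffer (30 min, room temperature), washed and crosslinked with 0.1% formaldehyde. Proximity ligation with BsaI/T4 ligase ran for 1 h at 37 °C, before PCR amplification and sequencing on an Illumina NextSeq500. Binding signal is a hexamer's read frequency for a factor divided by its frequency for the tag-only sample.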
# GABPA = molecular target: T2, GABPA (Homo sapiens, UniProt Q06546 1-454)
# T2 sequence: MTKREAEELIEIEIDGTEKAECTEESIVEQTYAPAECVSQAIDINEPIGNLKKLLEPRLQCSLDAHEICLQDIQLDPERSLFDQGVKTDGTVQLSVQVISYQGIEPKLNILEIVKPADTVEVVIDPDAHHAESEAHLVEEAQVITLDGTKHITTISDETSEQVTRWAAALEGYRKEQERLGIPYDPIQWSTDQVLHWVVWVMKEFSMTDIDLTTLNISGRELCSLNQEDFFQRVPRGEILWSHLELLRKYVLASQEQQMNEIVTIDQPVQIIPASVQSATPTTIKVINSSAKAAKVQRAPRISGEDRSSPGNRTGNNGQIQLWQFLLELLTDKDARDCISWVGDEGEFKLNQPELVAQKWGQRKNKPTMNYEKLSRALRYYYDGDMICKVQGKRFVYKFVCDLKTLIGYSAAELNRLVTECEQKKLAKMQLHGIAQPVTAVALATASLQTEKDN
# Outline: as §1
# ERG = molecular target: T3, ERG (Homo sapiens, UniProt P11308 1-479)
# T3 sequence: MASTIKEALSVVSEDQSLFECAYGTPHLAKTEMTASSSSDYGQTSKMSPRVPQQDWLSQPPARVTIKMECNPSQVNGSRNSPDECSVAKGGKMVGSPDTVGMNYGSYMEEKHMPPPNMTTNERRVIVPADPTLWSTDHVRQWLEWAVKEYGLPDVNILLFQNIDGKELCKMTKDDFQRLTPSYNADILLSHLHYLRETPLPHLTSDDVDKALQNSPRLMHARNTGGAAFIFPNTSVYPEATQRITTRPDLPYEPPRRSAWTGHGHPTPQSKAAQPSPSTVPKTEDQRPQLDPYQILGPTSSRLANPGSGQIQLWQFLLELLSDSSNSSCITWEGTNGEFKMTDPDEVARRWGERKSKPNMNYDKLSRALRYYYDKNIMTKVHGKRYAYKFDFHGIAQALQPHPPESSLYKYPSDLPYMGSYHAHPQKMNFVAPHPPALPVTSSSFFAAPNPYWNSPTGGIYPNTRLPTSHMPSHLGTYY
# Outline: as §1
# ELF1 = ELF1 (Homo sapiens, UniProt P32519 1-619)
# Chain of ELF1 (P32519 whole entry): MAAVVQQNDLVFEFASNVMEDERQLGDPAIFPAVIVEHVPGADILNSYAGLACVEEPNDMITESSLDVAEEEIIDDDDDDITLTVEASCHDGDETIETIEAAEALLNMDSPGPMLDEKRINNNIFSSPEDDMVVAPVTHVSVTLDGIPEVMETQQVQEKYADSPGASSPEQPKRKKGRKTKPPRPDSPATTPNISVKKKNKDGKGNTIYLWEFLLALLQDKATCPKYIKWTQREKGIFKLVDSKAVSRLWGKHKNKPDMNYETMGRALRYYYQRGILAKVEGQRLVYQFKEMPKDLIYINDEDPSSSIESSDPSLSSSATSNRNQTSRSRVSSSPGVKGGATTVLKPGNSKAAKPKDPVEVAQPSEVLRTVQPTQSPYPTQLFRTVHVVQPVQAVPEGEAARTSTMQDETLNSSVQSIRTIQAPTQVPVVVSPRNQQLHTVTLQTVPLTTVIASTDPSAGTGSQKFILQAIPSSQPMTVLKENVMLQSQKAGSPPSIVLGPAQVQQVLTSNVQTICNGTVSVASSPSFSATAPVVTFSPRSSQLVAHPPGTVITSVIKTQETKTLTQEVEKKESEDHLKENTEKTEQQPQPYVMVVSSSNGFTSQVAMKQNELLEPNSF
# Outline: as §1
# EHF = molecular target: T4, EHF (Homo sapiens, UniProt Q9NZC4 1-300)
# T4 sequence: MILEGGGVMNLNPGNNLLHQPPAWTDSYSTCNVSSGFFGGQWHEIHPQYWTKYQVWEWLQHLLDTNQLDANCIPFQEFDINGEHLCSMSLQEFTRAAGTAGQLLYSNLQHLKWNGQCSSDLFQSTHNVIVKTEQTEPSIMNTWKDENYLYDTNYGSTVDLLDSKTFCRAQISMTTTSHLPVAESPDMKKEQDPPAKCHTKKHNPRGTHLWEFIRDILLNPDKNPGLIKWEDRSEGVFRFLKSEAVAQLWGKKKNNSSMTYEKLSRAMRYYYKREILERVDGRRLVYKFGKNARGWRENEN
# Outline: as §1
# SPIB = SPIB (Homo sapiens, UniProt Q01892 1-262)
# Chain of SPIB (Q01892 whole entry): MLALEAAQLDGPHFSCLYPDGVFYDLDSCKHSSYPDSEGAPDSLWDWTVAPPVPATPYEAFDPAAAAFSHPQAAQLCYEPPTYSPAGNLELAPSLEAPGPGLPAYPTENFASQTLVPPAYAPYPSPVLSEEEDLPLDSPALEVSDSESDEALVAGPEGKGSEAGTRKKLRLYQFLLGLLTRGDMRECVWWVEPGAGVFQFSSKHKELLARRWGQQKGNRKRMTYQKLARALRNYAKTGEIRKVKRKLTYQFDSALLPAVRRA
# Outline: as §1
# ELK3 = molecular target: T5, ELK3 (Homo sapiens, UniProt P41970 1-407)
# T5 sequence: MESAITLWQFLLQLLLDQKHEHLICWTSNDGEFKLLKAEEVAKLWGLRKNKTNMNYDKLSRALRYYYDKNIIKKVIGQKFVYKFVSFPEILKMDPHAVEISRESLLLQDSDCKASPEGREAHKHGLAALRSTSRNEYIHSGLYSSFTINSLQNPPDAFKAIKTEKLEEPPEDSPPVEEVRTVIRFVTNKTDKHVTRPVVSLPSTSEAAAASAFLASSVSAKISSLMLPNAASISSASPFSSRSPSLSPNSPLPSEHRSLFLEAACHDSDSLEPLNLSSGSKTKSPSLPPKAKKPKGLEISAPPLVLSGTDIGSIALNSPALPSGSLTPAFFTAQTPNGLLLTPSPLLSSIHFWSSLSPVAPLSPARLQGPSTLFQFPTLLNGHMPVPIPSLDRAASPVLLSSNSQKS
# Outline: as §1
# ETV5 = ETV5 (Homo sapiens, UniProt P41161 1-510)
# Chain of ETV5 (P41161 whole entry): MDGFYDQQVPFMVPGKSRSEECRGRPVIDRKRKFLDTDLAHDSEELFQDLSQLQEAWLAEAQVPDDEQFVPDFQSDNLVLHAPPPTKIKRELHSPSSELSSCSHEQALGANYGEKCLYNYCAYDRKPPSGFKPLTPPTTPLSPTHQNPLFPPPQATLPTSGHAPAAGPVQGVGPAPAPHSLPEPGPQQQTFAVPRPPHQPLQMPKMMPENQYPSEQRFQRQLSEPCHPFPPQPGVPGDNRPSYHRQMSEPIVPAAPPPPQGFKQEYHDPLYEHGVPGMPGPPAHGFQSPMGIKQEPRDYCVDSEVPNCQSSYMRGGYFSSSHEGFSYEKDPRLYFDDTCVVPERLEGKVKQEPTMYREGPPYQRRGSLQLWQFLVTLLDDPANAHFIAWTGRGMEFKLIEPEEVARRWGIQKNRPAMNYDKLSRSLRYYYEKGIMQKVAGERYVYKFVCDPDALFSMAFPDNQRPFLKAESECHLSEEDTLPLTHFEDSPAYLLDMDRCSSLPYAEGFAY
# Outline: as §1
# SPIC = molecular target: T6, SPIC (Homo sapiens, UniProt Q8N5J4 1-248)
# T6 sequence: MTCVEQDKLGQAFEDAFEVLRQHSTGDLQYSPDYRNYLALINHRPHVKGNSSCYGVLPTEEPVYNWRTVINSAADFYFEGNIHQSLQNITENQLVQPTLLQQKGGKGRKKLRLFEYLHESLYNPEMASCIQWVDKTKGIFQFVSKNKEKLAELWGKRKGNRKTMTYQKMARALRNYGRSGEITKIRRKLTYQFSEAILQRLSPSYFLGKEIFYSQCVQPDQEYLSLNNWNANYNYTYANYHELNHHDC
# Outline: as §1
# ELF4 = ELF4 (Homo sapiens, UniProt Q99607 1-663)
# Chain of ELF4 (Q99607 whole entry): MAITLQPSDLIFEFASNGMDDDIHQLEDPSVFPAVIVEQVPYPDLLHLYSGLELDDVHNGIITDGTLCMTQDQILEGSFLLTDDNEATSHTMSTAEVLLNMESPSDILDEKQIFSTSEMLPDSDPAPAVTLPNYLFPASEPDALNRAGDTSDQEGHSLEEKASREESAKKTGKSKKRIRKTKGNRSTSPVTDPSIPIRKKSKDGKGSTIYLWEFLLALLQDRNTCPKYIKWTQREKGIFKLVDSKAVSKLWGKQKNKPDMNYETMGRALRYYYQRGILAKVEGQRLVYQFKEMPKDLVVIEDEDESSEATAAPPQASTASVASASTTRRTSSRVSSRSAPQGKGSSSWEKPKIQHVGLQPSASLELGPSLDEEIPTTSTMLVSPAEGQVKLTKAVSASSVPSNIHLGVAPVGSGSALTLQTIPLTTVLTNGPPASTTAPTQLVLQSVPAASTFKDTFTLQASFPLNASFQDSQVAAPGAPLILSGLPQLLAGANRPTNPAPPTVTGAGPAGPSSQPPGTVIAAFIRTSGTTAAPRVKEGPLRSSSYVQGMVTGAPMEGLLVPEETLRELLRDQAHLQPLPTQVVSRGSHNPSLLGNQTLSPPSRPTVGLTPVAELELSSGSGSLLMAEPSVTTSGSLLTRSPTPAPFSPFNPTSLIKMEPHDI
# Outline: as §1
sequence,measurement,setting,value
CAAACA,binding signal,ELK1,"1.15 fold enrichment (6-mer frequency, TF over GST control)"
same,binding signal,GABPA,"1.18 fold enrichment (6-mer frequency, TF over GST control)"
same,binding signal,ERG,"1.18 fold enrichment (6-mer frequency, TF over GST control)"
same,binding signal,ELF1,"1.08 fold enrichment (6-mer frequency, TF over GST control)"
same,binding signal,EHF,"1.09 fold enrichment (6-mer frequency, TF over GST control)"
same,binding signal,SPIB,"1.13 fold enrichment (6-mer frequency, TF over GST control)"
same,binding signal,ELK3,"1.17 fold enrichment (6-mer frequency, TF over GST control)"
same,binding signal,ETV5,"1.13 fold enrichment (6-mer frequency, TF over GST control)"
same,binding signal,SPIC,"1.14 fold enrichment (6-mer frequency, TF over GST control)"
same,binding signal,ELF4,"1.14 fold enrichment (6-mer frequency, TF over GST control)"

# Reference: paper PMC7862700, “An all-to-all approach to the identification of sequence-specific readers for epigenetic DNA modifications on cytosine”
